Pf growth 96h: P. falciparum growth inhibition at 96 hour, primary screen for plastid delayed-death inhibitors. Potency, µM (titrated, usually from 28.7 µM), inactives show top-dose activity change, negative = inhibition, most hits filed as inhibitors. P. falciparum luciferase reporter growth, 96 h. 320,000 tested, 6.9% active
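Cell-based qHTS: luciferase-tagged P. falciparum in erythrocytes (2% hematocrit, 0.05% parasitemia final) incubated with compounds for 96 hours, 37 C, 5% CO2; luciferase detection reagent then added and luminescence measured.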
AMA1-RON2 inh: disrupts binding of P. falciparum AMA1 to RON2; AlphaScreen AMA1-biotinylated RON2 peptide binding; 360,000 tested, 0.2% active; AID 720542; Potency, µM (top dose mostly 58.2 µM), for the others: at the top dose activity change, negative = inhibition, most hits filed as inhibitors;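 also: 0% = vehicle wells and -100% = peptide control; nearly all actives have a fitted effect of over 45% in size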
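AMA1 (3D7) with his tag at 25 nM final met compounds first, then biotinylated RON2 peptide at 25 nM; detection used donor plus acceptor beads, 10 µg/mL apiece, read by AlphaScreen after 30 min at room temperature.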
Pf growth 48h: inhibits P. falciparum growth in the first generation, 48 h | P. falciparum luciferase growth in erythrocytes, 48 h | Potency, µM (highest dose often 28.7 µM), inactives show at the top dose activity change, negative = inhibition, actives largely listed as inhibitors | 310,000 tested, 5.9% active | AID 504832
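Parasite viability was followed by luminescence of a genomically integrated firefly luciferase. Cultures held 0.1% parasitemia at 2% hematocrit (final), incubated under 5% CO2 at 37 C.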
Vaccinia Venus: inhibitors of vaccinia virus (Venus reporter); Potency, µM (titrated, usually from 36.5 µM), without a hit: top-dose activity change, negative = inhibition, most hits filed as inhibitors; Vaccinia virus Venus reporter expression, fluorescence; AID 720580; 330,000 tested, 0.46% active; calls by dose curve; tested in A549 cells; also: nearly all actives have a fitted effect of over 30% in size
VACV mCherry inh: vaccinia inhibition (mCherry reporter) | Vaccinia virus mCherry reporter infection, fluorescence | Potency, µM (top dose mostly 36.5 µM), for the others: top-dose activity change, negative = inhibition, usual class: inhibitors | 310,000 tested, 0.63% active | AID 720579; calls by dose curve; tested in A549 cells; also: nearly all actives have a fitted effect of over 35% in size
* marks the source's active call; other numbers are inactive results; i = inactive; ? = inconclusive; · = no result given; [ ] = remark or other dose. Shown are actives, neighbours in structure and some others; about 8.7% of the full set was active somewhere. Unless noted, calls follow the shape of the dose curve; as a rule, active = well fitted curve in the direction sought with a large enough effect; inconclusive = small, poorly fitted or top-dose-only effect, or another doubt; inactive = no such curve, though single readings can be large; an effect the other way counts as inactive or inconclusive. Unless noted, % is scaled to controls: 0 for no effect and ±100 for the full control effect; potency is read from the fitted curve at half-maximal effect.

SMILES	Pf growth 96h	AMA1-RON2 inh	Pf growth 48h	Vaccinia Venus	VACV mCherry inh
Cc1ccc2[nH]c(=O)c3cc(C(=O)N(CCCOC(C)C)Cc4ccco4)sc3c2c1	5.86µM*	-7.1%	·	?	?
CS(=O)(=O)c1nc(-c2cccs2)cc(C(F)(F)F)n1	13.1µM*	·	-9.8%	·	·
O=C(C[n+]1cc(Br)cc(Br)c1)c1ccc2c(c1)CCCC2	·	·	·	-13.6%	28.0%
COc1cc(S(=O)(=O)NCCc2c(C)[nH]c3ccccc23)c(C)cc1C	·	·	·	-16.5%	-4.3%
CCOC(=O)c1cc(OC(=O)c2cccc(Cl)c2)n(-c2ccccc2)n1	·	·	·	-11.4%	-13.7%
N=c1ccn2c(n1)O[C@H]1[C@@H](CO)[C@H](O)O[C@H]12	46.8%	-3.5%	-14.0%	?	0.447µM*
Cc1cc(S(=O)(=O)Nc2cc3c(cc2N2CCOCC2)n(C)c(=O)n3C)ccc1F	·	·	·	-11.4%	0.4%
O=[N+]([O-])c1cc(Cl)c2cccnc2c1O	-26.8%	?	-6.0%	?	28.2µM*
COc1ccc(-c2c([C@H]3[C@@H]4C=CCC[C@@]4(C)C(=O)N3Cc3ccccc3)ccc3ccccc23)cc1OC	5.22µM*	-25.6%	5.22µM*	?	?
COc1ccc(CCNC(=O)Cn2cccc2C(=O)c2ccccc2)cc1OC	-1.9%	0.1%	2.8%	-14.8%	-16.6%
CC(C)CN(C(=O)COC(=O)c1c(Cl)ccc(Cl)c1Cl)C1CCS(=O)(=O)C1 (stereo not drawn)	11.7µM*	-9.9%	?	-17.8%	-6.3%
COc1cc(C(=O)OCc2cc(=O)n3nc(C4CCCCC4)sc3n2)cc(OC)c1OC	·	·	·	-11.4%	-12.5%
CCc1ccc(-n2nc(C)c3c(C(=O)Nc4cccc(C(F)(F)F)c4)cc(C)nc32)cc1	·	·	·	-4.8%	-7.1%
CCN(c1ccccc1)S(=O)(=O)c1ccc(NC(=O)c2nc(SC)ncc2Cl)cc1	·	·	·	-6.6%	-28.6%
CCC(C)[C@@H](N)C(=O)N/N=C/c1ccc2ncccc2c1 (stereo partly drawn)	11.7µM*	44.8%	?	-9.7%	-0.3%
CCn1c(=O)c(CCC(=O)N2CCN(c3ccccn3)CC2)c(C)c2c(C)nn(-c3cccc(C)c3)c21	?	11.6%	9.28µM*	·	·
Fc1ccc([C@@H]2Nc3ccccc3[C@@H]3C=CC[C@@H]32)cc1	·	·	·	-1.5%	10.2%
Oc1ccc(COC2CCCC2)c2cccnc12	8.28µM*	·	1.31µM*	·	·
CCN(CC)C(=O)c1sc2c(c1C)c(=O)n(CCc1ccccc1)c(=O)n2Cc1cc(C)ccc1C	·	·	·	-24.6%	-19.4%
Cc1ccc(OCCn2cc(/C=C(\C#N)C(=O)NCC3CCCO3)c3ccccc32)cc1 (stereo not drawn)	92.4%	-17.3%	10.4µM*	-22.0%	-12.8%
Cc1ccccc1NC(=S)N(CCN1CCOCC1)Cc1ccccc1F	31.7%	-1.0%	-5.5%	-2.3%	-9.8%
NC(=O)c1cc(S(=O)(=O)N2CCCC2)ccc1OCCOc1ccccc1F	4.5%	4.0%	?	-15.2%	-14.4%
O=C(CSc1nc2cc(Cl)c(Cl)cc2[nH]1)c1ccc2c(c1)OCO2	4.65µM*	84.5%	4.15µM*	?	?
COc1ccccc1NC(=S)N1CCC(c2nc3cc(C)c(C)cc3[nH]2)CC1	11.7µM*	-7.0%	?	-20.9%	-2.0%
O=C(Cn1c(=O)nc(-c2ccccc2)c2cc(Cl)ccc21)Nc1ccc(F)c(Cl)c1	·	·	·	0.9%	-7.8%
SMILES	Pf growth 96h	AMA1-RON2 inh	Pf growth 48h	Vaccinia Venus	VACV mCherry inh
COc1ccc(CCN(C(=O)C(F)(F)F)C(C(=O)NC2CCCCC2)c2ccc(C)s2)cc1 (stereo not drawn)	8.28µM*	-2.8%	?	-5.6%	i
CC(=O)Nc1cccc2ncccc12	4.15µM*	-1.8%	17.3%	-13.1%	i
CCN(CC)S(=O)(=O)c1cc(NC(=O)C(C)Nc2ccccc2N2CCOCC2)ccc1C (stereo not drawn)	7.38µM*	32.3%	?	-24.4%	-23.1%
Cc1cccc(C)c1NC(=O)C1(N(Cc2ccco2)C(=O)c2ccccn2)CCCC1	-16.6%	23.7%	-14.1%	-8.8%	i
Fc1ccc(NC(=S)NCc2cccnc2)cc1	10.3%	-3.7%	-8.0%	-10.1%	i
COc1ccc(Br)cc1/C=N/NC(=O)c1nc(-c2ccccc2)n2c1CCCCC2	7.38µM*	-26.3%	·	-2.9%	-12.3%
COc1cc(NC(=O)c2cc([N+](=O)[O-])ccc2NC(=O)CNC2CCCCC2)cc(OC)c1	11.7%	8.5%	0.828µM*	?	?
COC(=O)c1cc(C)nc2c1c(=O)nc(SCc1cccc(C(F)(F)F)c1)n2C1CC1	·	·	·	-11.5%	-13.6%
Cc1cccc(NC(=O)C2CCN(S(=O)(=O)c3c(C)[nH]c(=O)[nH]c3=O)CC2)c1	13.1µM*	12.3%	46.3%	-4.2%	-0.4%
Cc1cccc2cc(CN(Cc3ccco3)C(=O)c3ccco3)c(=O)[nH]c12	-28.6%	-5.4%	-27.8%	-4.7%	-9.5%
O=C(CCCCCn1c(=S)[nH]c2ccc(N3CCOCC3)cc2c1=O)NCc1ccc(Cl)cc1	66.6%	49.0%	8.28µM*	1.4%	i
CCOc1ccc(OCC)c(NC(=O)c2cc(-c3cccs3)nc3ccccc23)c1	·	·	·	-13.0%	-9.6%
COc1cc(C(=O)NCCCN2CCCC2=O)cc(Br)c1OCc1ccccc1	?	6.3%	9.28µM*	·	·
Cc1ccc(Nc2nc(-c3sc(N)nc3C)cs2)cc1	-11.8%	66.2%	28.5%	·	·
O=C(N/N=C/c1ccc(F)cc1)c1cc(-c2ccccn2)nc2ccccc12	8.3%	16.8%	-25.9%	-14.5%	-19.0%
FC(F)(F)c1nnc(-c2ccccc2)nc1Sc1ccccc1	13.1µM*	12.6%	?	-4.9%	-4.8%
CCC(C(=O)NCc1ccccc1)n1ncn2c(cc3occc32)c1=O (stereo not drawn)	·	·	·	4.6%	-2.8%
CSc1cccc(CN2CCN(Cc3ccccc3)C(CCO)C2)c1 (stereo not drawn)	0.0%	8.8%	-16.4%	·	·
CC1(C)CC(=O)c2cc(C(=O)NCCc3ccccc3)c(=O)[nH]c2C1	·	·	·	-14.0%	19.5%
COc1cc2c(cc1OC)C(c1ccc(F)cc1)N(c1ccc(F)cc1)C(=O)C2 (stereo not drawn)	·	·	·	3.5%	6.4%
CCOc1cc2c(cc1OCC)C(c1ccccc1)N(c1ccccc1)C(=O)C2 (stereo not drawn)	4.15µM*	-18.7%	?	2.3%	-10.9%
O=C(N/N=C/c1ccoc1)c1ccc(Cl)cc1	?	-3.1%	2.62µM*	·	·
N#C/C(=N/Nc1ccc(OC(F)(F)F)cc1)C(N)=S	1.65µM*	64.7%	6.57µM*	·	·
O=C1c2oc3ccc(Br)cc3c(=O)c2C(c2cccnc2)N1Cc1ccco1 (stereo not drawn)	-8.7%[5.75 µM]	·	·	·	·

Screening results (PubChem)
